# IP6K1 inh: Primary qHTS assay for small molecule inhibitors of Inositol hexaphosphate kinase 1 (IP6K1). activity change, % (series mostly up to about 58 µM). 0.81% of 140,000 active. IP6K1 kinase, ADP-Glo luminescence, 2 h; hits give low values. Inositol hexakisphosphate kinase 1 (Homo sapiens), Q92551; in the data active means activity change below about -25%; further: on the % scale 0 is the no-effect control and ±100 the full control effect
#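 ADP-Glo luminescence measures ADP made by human IP6K1 during a 2 h RT reaction with ATP/IP6 (mix at 1.3 mM/130 uM); top library doses 57.5 and 19.1 uM final.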
# KDM5B inh: Primary screen for KDM5B Histone Demethylases FDH-coupled qHTS | Lysine-specific demethylase 5B (Homo sapiens), Q9UGL1 | KDM5B demethylase, FDH-coupled NADH fluorescence (FDH is formaldehyde dehydrogenase) | Potency, µM (titrated, usually from 57.7 µM), hits mostly inhibitors | 2.6% of 220,000 active; active means well fitted inhibition curve with a large enough effect; inconclusive means small, poorly fitted or top-dose-only effect; inactive means no such curve, though single readings can be large or run the other way; further: potency means the concentration at half of the fitted maximal effect; 0% is about no effect; nearly all actives have a fitted effect of over 70% in size
#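 Inhibition is measured as reduced NADH fluorescence generation from FDH coupling to formaldehyde release. Truncated KDM5BΔAP at 200 nM final acts on H3K4me3 peptide (12.5 µM in substrate mix) in pH 7.5 HEPES buffer with Tween-20, 30 min, room temperature.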
# * = called active by the depositor; i = inactive; ? = inconclusive; . = no result given. This is a sample that favours compounds with a hit; in the whole collection about 2.8% have one here.
SMILES,IP6K1 inh,KDM5B inh
Cc1cccc(NC(=O)N2CCC(C(=O)c3ccc(F)cc3)CC2)c1,.,i
COCCCNc1oc(-c2ccc(C)cc2)nc1C#N,.,i
Fc1cccc(CSc2c[nH]c3ccccc23)c1,.,i
O=C(c1ccc(Cl)cc1)N1CC2(CCCN2Cc2ccc(Cl)cc2)Cc2ccccc21 (stereo not drawn),-1,?
O=C(O)c1cccc(I)c1,.,i
N#Cc1ccc(CN2CCc3nc(C(=O)Nc4cccc(C(F)(F)F)c4)oc3CC2)cc1,11,22µM*
CSc1ccc(NC(=O)c2cc3c(N4CCSCC4)nc(C)cn3n2)cc1,10,i
Cc1cc(CN(C)c2ccc(-c3nc(-c4ccccc4F)no3)cn2)on1,-2,32µM*
CCn1cc(S(=O)(=O)N2CCC3(CCC3N3CCOCC3)CC2)cn1 (stereo not drawn),15,.
c1csc(-c2nc3nccc(-c4ccncc4)n3n2)c1,-3,28µM*
COc1ccc(-c2cn3cc(C(=O)NC4CCCCC4)nc3s2)cc1,-1,.
CCOC(=O)C1CCCN(C(=O)c2ccc3nc(-c4cccnc4)oc3c2)C1 (stereo not drawn),-14,.
COc1ccc(C2CC(=O)N(c3ccccc3)C3=C2C(=O)OC3)cc1 (stereo not drawn),.,i
COc1ccc(CC(=O)NC2CCN(c3nc4ncccc4o3)CC2)cc1,-7,32µM*
CC(=O)N1CCN(C(=O)c2cc3ccccc3[nH]c2=O)CC(O)C1 (stereo not drawn),-11,28µM*
CCCCNC(=O)Cc1csc2nc(C)c(-c3cc(C)n(-c4cc(Cl)ccc4C)n3)c(=O)n12,-4,25µM*
CCc1ccccc1NC(=O)CN1CCN(Cc2csc(-c3ccc(Cl)cc3)n2)CC1,.,i
CC(C)C(N)c1ccccc1 (stereo not drawn),.,i
N=C(N)c1ncccn1,.,i
CCOc1ccc(-c2ccnc(N3CCOC(CN)C3)n2)cc1C(=O)O (stereo not drawn),-4,28µM*
O=c1cc(-c2cccnc2)oc2c(NCc3ccc(F)cc3)nccc12,71,i
COc1ccc2[nH]c3c(c2c1)CCNC31CCN(C2CCCC2)CC1,14,22µM*
CCC(CC)(CC(=O)Nc1ccccc1CO)C(=O)O,.,i
CC1(CCCCN2CCOCC2)COc2ccc(C(=O)Nc3cccc(Cl)c3)cc2N1 (stereo not drawn),4,?
O=C(Cn1ccn2nc(-c3ccccc3)c(CO)c2c1=O)Nc1cc(Cl)cc(Cl)c1,13,i
SMILES,IP6K1 inh,KDM5B inh
CC(O)CNc1ccc(-c2nc(CCCc3ccccc3)no2)cn1 (stereo not drawn),10,i
COc1ccc2c(C)c(CC(=O)Nc3cccc(C(C)=O)c3)c(=O)oc2c1C,.,i
CCCCc1ncc(-c2c(-c3ccccc3)ncn2CC2(CO)CCC2)[nH]1,5,i
CCc1nn2c(C)c(C(=O)Nc3ccc(F)cc3)nnc2c1-c1ccc(OC)cc1,.,i
CS(=O)(=O)NCCCNc1nc2ccccc2o1,.,i
CCOC(=O)N1CCN(Cc2nc3cc(NC(=O)c4ccccc4[N+](=O)[O-])ccc3n2C(C)C)CC1,-14,i
COc1cc(F)ccc1-c1ccnc2nc(CCc3ccccc3)nn12,3,25µM*
CC(=O)Nc1ccc(CN2CCC[C@H]2c2nc(-c3ccnc(NS(C)(=O)=O)c3)no2)cc1,12,?
O=C(Nc1ccc(-c2nc3ccccc3o2)cc1)C1CCCC1,.,i
COC[C@@H]1CN(c2ncccn2)C[C@H]1C(=O)N(C)Cc1cn(C)nc1C,7,14µM*
CCCCCCNC(=S)Nc1ccc(Br)cc1,.,i
Cc1c(-c2cccc(F)c2)c(=O)oc2ccccc12,.,i
COc1cccc(NC(=O)c2ccnc(-c3nnc4ccc(N(C)C)nn34)c2)c1,-4,?
Cc1c(-c2ccccc2)[nH]c2c(CNC(=O)c3ccc(=O)n(C)n3)cc(Cl)cc12,0,i
NC(=O)c1cccc(-c2cc3c(cn2)CN(Cc2ccccc2)CCN3)c1,8,32µM*
COc1ccc(NS(=O)(=O)c2cc(-c3onc(C)c3C)ccc2C)c(OC)c1,0,?
O=C(NCc1ccccc1Cl)c1cccc2c1-c1ccccc1C2=O,.,i
COc1ccc(C(=O)NCc2nnc3ccc(-c4ccc(C)cc4)nn23)c(C)c1,10,28µM*
C=CCOc1cc(C)c2c(c1C)[C@H](O)C([C@H](C)C(=O)N(C)Cc1ccccc1)CC2 (stereo partly drawn),-6,35µM*
CCCc1noc(-c2ccn3c(CNC(=O)Cc4ccc(Cl)cc4)nnc3c2)n1,18,?
Cn1ncc2c(C(=O)NC3CC3)cc(-c3ccc(Cl)cc3Cl)nc21,-7,.
COc1cc(NC(=O)C2(n3cnnn3)CCCCC2)cc(OC)c1,.,i
O=C(NCc1ccccn1)C1CCN(c2nccc(-c3cccnc3)n2)CC1,8,?
Cn1c2c(c3cc(F)ccc31)CN(C(=O)Nc1cccc(Cl)c1)CC2,-2,32µM*
CC(C)CC(=O)N1CCC(N2C(=O)C3(CCCC3)C2c2ccccc2)CC1 (stereo not drawn),-6,i
SMILES,IP6K1 inh,KDM5B inh
Cc1ccc(-c2cc(C(=O)NCc3c(C)cc(C)[nH]c3=O)c3c(c2)N(C)CCO3)cc1,-22,?
O=C(c1ccc2nc(-c3ccccc3)cn2c1)N1CCOC(C(F)(F)F)C1 (stereo not drawn),7,32µM*
CN(C)c1cccc(C(=O)NCCC2CCN(C(=O)Nc3cc(F)cc(F)c3)CC2)c1,-4,32µM*
Cc1noc(C)c1-c1cnc(Nc2ccc(F)cc2)c2c1CCO2,-11,?
CS(=O)(=O)c1ccc(OC[C@H]2C[C@@H](NC(=O)c3cncnc3)[C@H](O)[C@@H]2O)cc1,2,i
COc1cccc(Nc2ccc3c(n2)C(C)(C(=O)NCC2CC2)CN(C)C3)c1 (stereo not drawn),6,35µM*
Cc1ccccc1C(=O)N1CCCC1C(=O)N1CCC(c2nc3ccncc3[nH]2)C1 (stereo not drawn),12,.
C#CCNC(=O)c1nc(-c2cccnc2)c2cnccn12,12,i
N#Cc1c(N)n[nH]c1CCCNc1nc(-c2cccnc2)nc2ccccc12,.,i
O=c1c2cc(-c3cccs3)nn2ccn1CC(O)c1ccc(F)cc1 (stereo not drawn),9,16µM*
CN(C)Cc1ccc(-c2cc3c(ccn3C)c(C(=O)NCc3cccnc3)n2)cc1,4,i
CCn1cc(-c2cc3c(cn2)CN(Cc2cccnc2)CCN3)cn1,-13,32µM*
CN(Cc1cccc(C(N)=O)c1)C(=O)c1nn(-c2ccccc2)c(=O)c2ccccc12,.,i
COc1ccc(-c2ccc3nc(-c4ccc(F)c(F)c4)oc3c2)c(OC)c1OC,0,i
CC(=O)Nc1cccc(-c2cc(C3=CCOCC3)c3cncn3c2)c1,7,40µM*

# Screening data: PubChem BioAssay, National Center for Advancing Translational Sciences (NCATS)
